{"source": "ChEMBL document CHEMBL2218924", "about": "“A broad activity screen in support of a chemogenomic map for kinase signalling research and drug discovery” (Biochem J, 2013)", "data": [{"target": "T1, Testis-specific serine/threonine-protein kinase 2 (Homo sapiens) (UniProt Q96PF2)", "T1 sequence (whole entry)": "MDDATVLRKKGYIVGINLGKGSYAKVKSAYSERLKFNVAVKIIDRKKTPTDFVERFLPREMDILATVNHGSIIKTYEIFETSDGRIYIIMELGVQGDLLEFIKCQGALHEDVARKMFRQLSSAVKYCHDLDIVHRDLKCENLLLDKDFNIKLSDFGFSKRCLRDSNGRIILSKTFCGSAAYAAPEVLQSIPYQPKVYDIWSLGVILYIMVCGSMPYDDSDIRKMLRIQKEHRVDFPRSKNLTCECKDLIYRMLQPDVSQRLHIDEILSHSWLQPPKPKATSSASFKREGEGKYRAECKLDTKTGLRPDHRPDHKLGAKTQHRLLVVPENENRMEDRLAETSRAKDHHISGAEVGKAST", "conditions": "at 1 µM", "units": {"residual activity": "%"}, "values": [{"smiles": "COc1cc2ncnc(Nc3ccc(Oc4ccccc4)cc3)c2cc1OC", "residual activity": 97}, {"smiles": "CC(C)n1cnc2/c(=N/c3cccc(Cl)c3)nc(NCCO)[nH]c21", "residual activity": 88}, {"smiles": "Fc1ccc(-c2nc3n(c2-c2ccncc2)CCS3)cc1", "residual activity": 85}, {"smiles": "CCN(CC)CCCCN1c2ccccc2Oc2ccc(Cl)cc21", "residual activity": 109}, {"smiles": "O=C(Nc1nc2ccccc2n1CCN1CCOCC1)c1cccc([N+](=O)[O-])c1", "residual activity": 102}, {"smiles": "O=C(Nc1cccc(Nc2cc(Nc3cccc(C(F)(F)F)c3)ncn2)c1)C1CC1", "residual activity": 91}, {"smiles": "CSc1nc(-c2ccc(F)cc2)c(-c2ccnc(NC(C)c3ccccc3)c2)[nH]1", "note": "(stereo not given)", "residual activity": 98}, {"smiles": "Nc1cccc(-c2cc3c(Oc4cccc(O)c4)ncnc3[nH]2)c1", "residual activity": 82}, {"smiles": "C[C@@H](N)[C@H]1CC[C@H](C(=O)Nc2ccncc2)CC1", "residual activity": 102}, {"smiles": "Cn1cnc2cc3c(Nc4cccc(Br)c4)ncnc3cc21", "residual activity": 100}, {"smiles": "COc1cc2ncnc(Nc3ccc(NC(=O)c4ccccc4)cc3)c2cc1OC", "residual activity": 106}, {"smiles": "CC(C)[C@H](CO)Nc1nc(Nc2cc(N)cc(Cl)c2)c2ncn(C(C)C)c2n1", "residual activity": 91}, {"smiles": "Oc1c2ccccc2c2c3c(cccc13)N=N2", "residual activity": 92}, {"smiles": "O=C1NC(=O)C(c2cn(CCCO)c3ncccc23)=C1c1cnccn1", "residual activity": 59}, {"smiles": "CC(C)c1nn(-c2c(Cl)cccc2Cl)c2nc(Cc3ccc(OCCO)cc3)[nH]c(=O)c12", "residual activity": 93}, {"smiles": "N#C/C(=C(\\N)Sc1ccc(N)cc1)c1ccccc1C(F)(F)F", "residual activity": 62}, {"smiles": "CCOC(=O)c1c(C)[nH]c(/C=C2\\C(=O)Nc3ccccc32)c1C", "residual activity": 90}, {"smiles": "N#C/C(=C1/Nc2ccccc2S1)c1ccnc(NCCc2cccnc2)n1", "residual activity": 82}, {"smiles": "Nc1n[nH]c2nc3ccccc3nc12", "residual activity": 95}, {"smiles": "O=C(O)c1ccc2c3c1cccc3c(=O)n1c3ccccc3nc21", "residual activity": 118}, {"smiles": "Cc1cccc(-c2[nH]c(C(C)(C)C)nc2-c2ccc3c(c2)OCO3)n1", "residual activity": 93}, {"smiles": "Cn1sc(=O)n(Cc2ccccc2)c1=O", "residual activity": 88}, {"smiles": "O=c1cc(N2CCNCC2)oc2c(-c3ccccc3)cccc12", "residual activity": 92}, {"smiles": "COc1cc2nccc(Oc3ccc(NC(=S)NC(=O)c4ccccc4C)cc3)c2cc1OC", "residual activity": 94}, {"smiles": "COc1cc2ncc(-c3ccccc3)nc2cc1OC", "residual activity": 76}, {"smiles": "Nc1ccc2ncnc(NCCc3ccc(Oc4ccccc4)cc3)c2c1", "residual activity": 106}, {"smiles": "O=C(c1cc2cc(O)ccc2[nH]1)c1cc2cc(O)ccc2[nH]1", "residual activity": 77}, {"smiles": "CC(C)(C)n1nc(Cc2cccc3ccccc23)c2c(N)ncnc21", "residual activity": 104}, {"smiles": "N#CC(C#N)=C(N)/C(C#N)=C/c1ccc(O)cc1", "residual activity": 85}, {"smiles": "O=c1cc(-c2cccc3c2Sc2ccccc2S3)oc(N2CCOCC2)c1", "residual activity": 112}, {"smiles": "O=C1NC(=O)/C(=C/c2ccc3c(c2)OC(F)(F)O3)S1", "residual activity": 93}, {"smiles": "COc1ccc(OC)c2c(=S)c3ccccc3[nH]c12", "residual activity": 106}, {"smiles": "Ic1cccc(CSc2nnc(-c3ccncc3)o2)c1", "residual activity": 87}, {"smiles": "NC(=O)c1ccc2[nH]c(-c3ccc(Oc4ccc(Cl)cc4)cc3)nc2c1", "residual activity": 98}, {"smiles": "Cc1cc2ncc(-c3ccccc3)nc2cc1C", "residual activity": 91}, {"smiles": "COc1ccc(Cl)cc1NC(=O)Nc1cc(C)nc2ccccc12", "residual activity": 100}, {"smiles": "O=C1c2ccccc2-[n+]2ccc3c([nH]c4ccccc43)c21", "residual activity": 98}, {"smiles": "CO[C@@H]1[C@H](N(C)C(=O)c2ccccc2)C[C@H]2O[C@]1(C)n1c3ccccc3c3c4c(c5c6ccccc6n2c5c31)C(=O)NC4", "residual activity": 51}, {"smiles": "CNc1cc2c(Nc3cccc(Br)c3)ncnc2cn1", "residual activity": 104}, {"smiles": "Nc1n[nH]c2nnc(-c3c(-c4ccccc4)nn4ccccc34)cc12", "residual activity": 104}]}]}
